# HCV inhibitor – blocks hepatitis C virus. Huh7.5.1 HCVcc-Cre infection, luciferase reporter, 44 h. Potency, µM (doses to about 41.8 µM), inactives show top-dose activity change, negative = inhibition, actives largely listed as inhibitors. 3.4% of 340,000 active
#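 HCVcc-Cre virus at an moi near 0.5 was added right after compound to cells cultured 4 h from seeding (1,000 cells/well). Luciferase activity was determined 44 h later, 15 min after substrate addition at RT.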
# Sm TGR inh – inhibitors of Schistosoma mansoni thioredoxin glutathione reductase; Q962Y6; purified TGR, DTNB reduction, TNB absorbance 405 nm; Potency, µM (titrated, usually from 114 µM), for the others: top-dose activity change, negative = inhibition, usual class: inhibitors; 3% of 360,000 active; AID 485364; note: nearly all actives have a fitted effect of over 60% in size
#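 TGR 20 nM + NADPH 100 uM (dispensed conc.), cpd preinc 15 min RT; start with NADPH (500 uM addition) then DTNB (15 mM addition). Kinetic TNB absorbance, 405 nm filter. Four-parameter Hill fit across titration.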
# FMDV inh – foot and mouth disease virus antiviral activity | FMDV antiviral cell-based qHTS | Potency, µM (series often up to 57.9 µM), without a hit: top-dose activity change, negative = inhibition, usual class: inhibitors | 1.2% of 410,000 active; calls by dose curve; tested in HEK293T cells; note: read-out not given here; nearly all actives have a fitted effect of over 45% in size
# LASV entry inh – blocks Lassa virus binding to or entry into cells; Potency, µM (titrated, usually from 37.9 µM), without a hit: top-dose activity change, negative = inhibition, hits mostly inhibitors; 1.2% of 300,000 active; AID 540256; Lassa virus pseudotype entry inhibition, cell reporter; calls by dose curve; tested in HEK293 cells; note: nearly all actives have a fitted effect of over 50% in size
# Marburg entry inh – blocks Marburg virus binding to or entry into cells; Marburg virus pseudotyped entry inhibition, cell reporter; 1.8% of 300,000 active; AID 540276; Potency, µM (series often up to 37.8 µM), for inactives: at the highest dose activity change, negative = inhibition, hits mostly inhibitors; calls by dose curve; tested in HEK293 cells
# RE007 growth inh – less growth of the S. pombe RE007 Vpr strain. Potency, µM (top dose mostly 92.2 µM), inactives show at the top dose activity change, negative = less growth, hits mostly inhibitors. S. pombe RE007 Vpr strain, BacTiter-Glo ATP luminescence, 24 h. 0.21% of 360,000 active; active = well fitted falling curve with a large enough effect; inconclusive = small, poorly fitted or top-dose-only effect; inactive = no such curve, though single readings can be large or run the other way; note: nearly all actives have a fitted effect of over 50% in size
#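 Fission yeast RE007 carrying one integrated HIV-1 vpr copy, seeded at OD 0.01 in PMG+AL medium with 23 nL pinned compound. Grown 24 h at 30 degrees; viability read by BacTiter-Glo luminescence after 5 min.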
# Active calls of the source: *; ? = inconclusive; / = no result shown; [ ] = another dose, or the depositor's remark. This is a sample that favours compounds with a hit; in the whole collection about 7.2% have one here. Unless noted, calls come from the whole dose curve; as a rule, active = well fitted curve in the direction sought with a large enough effect; inconclusive = small, poorly fitted or top-dose-only effect, or another doubt; inactive = no such curve, though single readings can be large; an effect the other way counts as inactive or inconclusive. % is set by controls: 0 for no effect and ±100 for the full control effect; potency is the fitted concentration of half-maximal effect.
SMILES,HCV inhibitor,Sm TGR inh,FMDV inh,LASV entry inh,Marburg entry inh,RE007 growth inh
Cc1ccc(C)c(N2CCN(C(=O)COc3cc(=O)n(C)c4ccccc34)CC2)c1,?,2%,?,18µM*,-24%,27%
COC(=O)C1CCCCN1C(=O)CCc1nnc(CCc2c[nH]c3ccccc23)o1 (configuration not stated),1%,0%,-21%,/,/,11%
CCOc1ccc(N2C(=O)CC(N3CCN(c4ccc([N+](=O)[O-])cc4)CC3)C2=O)cc1 (configuration not stated),5%,10µM*,-25%,/,/,-4%
O=C1c2ccccc2C(c2nnnn2-c2ccc3c(c2)OCCO3)N1CCOc1ccccc1 (configuration not stated),/,/,33%,/,/,-1%
CCC(=O)Nc1nonc1-c1nc2ccccc2n1Cc1ccccc1,-9%,-1%,-14%,-9%,-12%,3%
FC(F)(F)c1nnc2c(Sc3ccccc3)nc3ccc(Cl)cc3n12,11µM*,0%,?,?,?,24%
CCc1ccc(-c2cn3c(n2)sc2cc(C(=O)NC4CCCCC4)ccc23)cc1,/,5%,-7%,-2%[46.1 µM],/,/
COC(=O)C1=C(C)N(CC#C[Si](C)(C)C)C(=O)N(C(C)=O)C1c1ccccc1 (configuration not stated),/,/,/,/,-5%[14.2 µM],/
Cn1c(=O)c2cc(S(=O)(=O)NC(Cc3ccccc3)C(=O)NCc3ccco3)ccc2n(C)c1=O (configuration not stated),-4%,40µM*,6%,/,4%,-1%
C=CCc1cc(/C=C/c2nc(O)c([N+](=O)[O-])c(=O)[nH]2)cc(OC)c1O,3%,45µM*,-5%,0%,?,-7%
CCN1CCS/C1=C/C=C/C1=[N+](CC)CCS1,/,6%,?,?,2.5µM*,?
COc1cc(OC)cc(C(=O)NC(C(=O)N2CCc3ccccc3C2)C(C)C)c1 (configuration not stated),-15%,-16%,14%,?,11µM*,2%
Cc1c(C(=O)NCc2ccccc2Cl)sc2ncnc(N(C)C3CCCCC3)c12,/,7%,-18%,?,/,/
O=C(/C=C/c1ccco1)N1CCN(c2ccc(F)cc2)CC1,11%,10µM*,7%,-3%[46.1 µM],4%[46.1 µM],3%
CN(c1ccccc1)S(=O)(=O)c1cccc(NC(=O)CN2CCc3ccccc3C2)c1,-5%,8%,-11%,/,?,5%
COC(=O)c1scc(C)c1NC(=O)/C=C/C(=O)O,-1%,1.4µM*,-3%,15%,-9%,6%
O=C(COc1ccc(F)cc1Cl)Nc1cccc(S(=O)(=O)N2CCCC2)c1,10µM*,1%,26%,/,/,-1%
CCCCc1nc2cc(C(=O)NCc3cn(C)nc3C)ccc2o1,13µM*,-20%,-13%,?,11%[46.1 µM],11%
Cc1ccc(Cn2nnc3c(=O)[nH]c(C4CCN(S(=O)(=O)Cc5ccccc5)CC4)nc32)cc1,?,-16%,20%,11µM*,?,21%
O=C(Nc1ccccc1OCc1cc(=O)n2ccccc2n1)c1cccc(Br)c1,/,0%,-12%,-4%[46.1 µM],/,/
O=[S+]1([O-])C[C@H](N2CC[C@@H](O)C2)[C@H](COCc2ccccc2)N1,/,/,/,-4%[46.1 µM],/,/
O=C(O)CCC(=O)CCC(=O)c1ccc(Cl)cc1,24%,28µM*,/,-7%,-15%,9%
CC[n+]1c(/C=C/c2ccc(OC(C)=O)c(OC)c2)ccc2ccccc21,-23%,-27%,54%,/,/,-16%
CCc1noc(-c2ccc(NCc3ccccc3)c([N+](=O)[O-])c2)n1,/,-5%,19%,3%[46.1 µM],?,/
CCN1CCN(c2c(S(=O)(=O)c3ccc(OC)cc3)cnc3cc(OC)c(OC)cc23)CC1,/,4%,-17%,/,?,/
Cc1ccc(N2CC(NC(=O)c3ccc(S(=O)(=O)N(C)C)cc3)CC2=O)cc1C (configuration not stated),/,6%,-27%,6%[46.1 µM],/,/
Cc1ccc(NC(=O)CNC(=O)c2ccc(OC(F)F)cc2)cc1S(=O)(=O)N1CCCCCC1,16µM*,/,-20%,/,/,9%

# Screening results: PubChem, National Center for Advancing Translational Sciences (NCATS)
